# B1: unnamed (peptide)
# chain: TYNRTAFQIPGDQSI
# B2: unnamed (peptide)
# chain: TKHKAPPPPPPTAET
# Target: AgAbp1
# Assay: SPOT peptide array binding signal intensity (averaged, normalized) (arbitrary units (background-subtracted, floor 0; scale differs between SH3 domains)); higher = stronger binding of the SH3 domain to the peptide
# Procedure, shortened: (§1)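 Peptides were synthetic 15-mers on cellulose membranes, with every cysteine replaced by serine. They were incubated overnight at 4°C with GST-SH3 domains from four yeast species at 10 μg/ml in TBS-based blocking buffer. Binding signal, the replicate-averaged normalized and background-subtracted spot intensity, is in arbitrary units that differ between domains.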
row,Binder,SPOT peptide array binding signal intensity
1,B1,1
2,B2,1

# Target: AgBbc1
# Assay: as above
# Procedure, shortened: as §1
row,Binder,SPOT peptide array binding signal intensity
1,B1,≤ 0
2,B2,≤ 0

# Target: AgBem1-D1
# Assay: as above
# Procedure, shortened: as §1
row,Binder,SPOT peptide array binding signal intensity
1,B1,≤ 0
2,B2,≤ 0

# Target: AgBzz1-D1
# Assay: as above
# Procedure, shortened: as §1
row,Binder,SPOT peptide array binding signal intensity
1,B1,60
2,B2,2000

# Target: AgBzz1-D2
# Assay: as above
# Procedure, shortened: as §1
row,Binder,SPOT peptide array binding signal intensity
1,B1,≤ 0
2,B2,338

# Target: AgCyk3
# Assay: as above
# Procedure, shortened: as §1
row,Binder,SPOT peptide array binding signal intensity
1,B1,≤ 0
2,B2,≤ 0

# Target: AgFus1
# Assay: as above
# Procedure, shortened: as §1
row,Binder,SPOT peptide array binding signal intensity
1,B1,0.5
2,B2,≤ 0

# Target: AgHof1
# Assay: as above
# Procedure, shortened: as §1
row,Binder,SPOT peptide array binding signal intensity
1,B1,3.5
2,B2,≤ 0

# Target: AgHse1
# Assay: as above
# Procedure, shortened: as §1
row,Binder,SPOT peptide array binding signal intensity
1,B1,≤ 0
2,B2,4

# Target: AgLsb1
# Assay: as above
# Procedure, shortened: as §1
row,Binder,SPOT peptide array binding signal intensity
1,B1,540
2,B2,≤ 0

# Target: AgLsb4
# Assay: as above
# Procedure, shortened: as §1
row,Binder,SPOT peptide array binding signal intensity
1,B1,≤ 0
2,B2,≤ 0

# Target: AgMyo5
# Assay: as above
# Procedure, shortened: as §1
row,Binder,SPOT peptide array binding signal intensity
1,B1,2.25
2,B2,21.8

# Target: AgNbp2
# Assay: as above
# Procedure, shortened: as §1
row,Binder,SPOT peptide array binding signal intensity
1,B1,≤ 0
2,B2,39.5

# Target: AgRvs167
# Assay: as above
# Procedure, shortened: as §1
row,Binder,SPOT peptide array binding signal intensity
1,B1,1
2,B2,4

# Target: AgSho1
# Assay: as above
# Procedure, shortened: as §1
row,Binder,SPOT peptide array binding signal intensity
1,B1,≤ 0
2,B2,≤ 0

# Target: AgSla1-D1-D2
# Assay: as above
# Procedure, shortened: as §1
row,Binder,SPOT peptide array binding signal intensity
1,B1,≤ 0
2,B2,3

# Target: AgSla1-D3
# Assay: as above
# Procedure, shortened: as §1
row,Binder,SPOT peptide array binding signal intensity
1,B1,1
2,B2,774

# Target: CaAbp1-D1
# Assay: as above
# Procedure, shortened: as §1
row,Binder,SPOT peptide array binding signal intensity
1,B1,≤ 0
2,B2,12

# Target: CaAbp1-D2
# Assay: as above
# Procedure, shortened: as §1
row,Binder,SPOT peptide array binding signal intensity
1,B1,≤ 0
2,B2,≤ 0

# Target: CaBbc1
# Assay: as above
# Procedure, shortened: as §1
row,Binder,SPOT peptide array binding signal intensity
1,B1,1
2,B2,≤ 0

# Target: CaBem1-D1
# Assay: as above
# Procedure, shortened: as §1
row,Binder,SPOT peptide array binding signal intensity
1,B1,≤ 0
2,B2,42.5

# Target: CaBzz1-D1
# Assay: as above
# Procedure, shortened: as §1
row,Binder,SPOT peptide array binding signal intensity
1,B1,60.5
2,B2,4620

# Target: CaBzz1-D2
# Assay: as above
# Procedure, shortened: as §1
row,Binder,SPOT peptide array binding signal intensity
1,B1,43.5
2,B2,3490

# Target: CaCyk3
# Assay: as above
# Procedure, shortened: as §1
row,Binder,SPOT peptide array binding signal intensity
1,B1,1
2,B2,1

# Target: CaFus1
# Assay: as above
# Procedure, shortened: as §1
row,Binder,SPOT peptide array binding signal intensity
1,B1,≤ 0
2,B2,4.5

# Target: CaHof1
# Assay: as above
# Procedure, shortened: as §1
row,Binder,SPOT peptide array binding signal intensity
1,B1,0.5
2,B2,1

# Target: CaHse1
# Assay: as above
# Procedure, shortened: as §1
row,Binder,SPOT peptide array binding signal intensity
1,B1,2.5
2,B2,5.5

# Target: CaLsb1
# Assay: as above
# Procedure, shortened: as §1
row,Binder,SPOT peptide array binding signal intensity
1,B1,207
2,B2,≤ 0

# Target: CaLsb4
# Assay: as above
# Procedure, shortened: as §1
row,Binder,SPOT peptide array binding signal intensity
1,B1,≤ 0
2,B2,≤ 0

# Target: CaMyo5
# Assay: as above
# Procedure, shortened: as §1
row,Binder,SPOT peptide array binding signal intensity
1,B1,≤ 0
2,B2,0.25

# Target: CaNbp2
# Assay: as above
# Procedure, shortened: as §1
row,Binder,SPOT peptide array binding signal intensity
1,B1,≤ 0
2,B2,≤ 0

# Target: CaRvs167
# Assay: as above
# Procedure, shortened: as §1
row,Binder,SPOT peptide array binding signal intensity
1,B1,2.33
2,B2,≤ 0

# Target: CaRvs167-3
# Assay: as above
# Procedure, shortened: as §1
row,Binder,SPOT peptide array binding signal intensity
1,B1,0.5
2,B2,4

# Target: CaSho1
# Assay: as above
# Procedure, shortened: as §1
row,Binder,SPOT peptide array binding signal intensity
1,B1,≤ 0
2,B2,≤ 0

# Target: CaSla1-D1-D2
# Assay: as above
# Procedure, shortened: as §1
row,Binder,SPOT peptide array binding signal intensity
1,B1,≤ 0
2,B2,6.5

# Target: CaSla1-D3
# Assay: as above
# Procedure, shortened: as §1
row,Binder,SPOT peptide array binding signal intensity
1,B1,1.5
2,B2,≤ 0

# Target: ScAbp1
# Assay: as above
# Procedure, shortened: as §1
row,Binder,SPOT peptide array binding signal intensity
1,B1,≤ 0
2,B2,1.5

# Target: ScBbc1
# Assay: as above
# Procedure, shortened: as §1
row,Binder,SPOT peptide array binding signal intensity
1,B1,2.5
2,B2,≤ 0

# Target: ScBem1-D1
# Assay: as above
# Procedure, shortened: as §1
row,Binder,SPOT peptide array binding signal intensity
1,B1,11
2,B2,3

# Target: ScBzz1-D1
# Assay: as above
# Procedure, shortened: as §1
row,Binder,SPOT peptide array binding signal intensity
1,B1,40
2,B2,5910

# Target: ScBzz1-D2
# Assay: as above
# Procedure, shortened: as §1
row,Binder,SPOT peptide array binding signal intensity
1,B1,13.5
2,B2,5

# Target: ScCyk3
# Assay: as above
# Procedure, shortened: as §1
row,Binder,SPOT peptide array binding signal intensity
1,B1,≤ 0
2,B2,≤ 0

# Target: ScFus1
# Assay: as above
# Procedure, shortened: as §1
row,Binder,SPOT peptide array binding signal intensity
1,B1,≤ 0
2,B2,18

# Target: ScHof1
# Assay: as above
# Procedure, shortened: as §1
row,Binder,SPOT peptide array binding signal intensity
1,B1,≤ 0
2,B2,≤ 0

# Target: ScHse1
# Assay: as above
# Procedure, shortened: as §1
row,Binder,SPOT peptide array binding signal intensity
1,B1,≤ 0
2,B2,≤ 0

# Target: ScLsb1
# Assay: as above
# Procedure, shortened: as §1
row,Binder,SPOT peptide array binding signal intensity
1,B1,142
2,B2,0.25

# Target: ScLsb2
# Assay: as above
# Procedure, shortened: as §1
row,Binder,SPOT peptide array binding signal intensity
1,B1,661
2,B2,≤ 0

# Target: ScLsb3
# Assay: as above
# Procedure, shortened: as §1
row,Binder,SPOT peptide array binding signal intensity
1,B1,≤ 0
2,B2,≤ 0

# Target: ScLsb4
# Assay: as above
# Procedure, shortened: as §1
row,Binder,SPOT peptide array binding signal intensity
1,B1,11.5
2,B2,≤ 0

# Target: ScMyo3
# Assay: as above
# Procedure, shortened: as §1
row,Binder,SPOT peptide array binding signal intensity
1,B1,3
2,B2,160

# Target: ScMyo5
# Assay: as above
# Procedure, shortened: as §1
row,Binder,SPOT peptide array binding signal intensity
1,B1,8.5
2,B2,112

# Target: ScNbp2
# Assay: as above
# Procedure, shortened: as §1
row,Binder,SPOT peptide array binding signal intensity
1,B1,≤ 0
2,B2,3.5

# Target: ScPex13
# Assay: as above
# Procedure, shortened: as §1
row,Binder,SPOT peptide array binding signal intensity
1,B1,≤ 0
2,B2,0.75

# Target: ScRvs167
# Assay: as above
# Procedure, shortened: as §1
row,Binder,SPOT peptide array binding signal intensity
1,B1,≤ 0
2,B2,1.5

# Target: ScSho1
# Assay: as above
# Procedure, shortened: as §1
row,Binder,SPOT peptide array binding signal intensity
1,B1,≤ 0
2,B2,2.5

# Target: ScSla1-D1-D2
# Assay: as above
# Procedure, shortened: as §1
row,Binder,SPOT peptide array binding signal intensity
1,B1,≤ 0
2,B2,≤ 0

# Target: ScSla1-D3
# Assay: as above
# Procedure, shortened: as §1
row,Binder,SPOT peptide array binding signal intensity
1,B1,0.5
2,B2,4

# Target: SpAbp1-D1
# Assay: as above
# Procedure, shortened: as §1
row,Binder,SPOT peptide array binding signal intensity
1,B1,≤ 0
2,B2,≤ 0

# Target: SpBbc1
# Assay: as above
# Procedure, shortened: as §1
row,Binder,SPOT peptide array binding signal intensity
1,B1,0.5
2,B2,2

# Target: SpBzz1-D1
# Assay: as above
# Procedure, shortened: as §1
row,Binder,SPOT peptide array binding signal intensity
1,B1,70
2,B2,240

# Target: SpBzz1-D2
# Assay: as above
# Procedure, shortened: as §1
row,Binder,SPOT peptide array binding signal intensity
1,B1,≤ 0

# Target: SpCyk3
# Assay: as above
# Procedure, shortened: as §1
row,Binder,SPOT peptide array binding signal intensity
1,B1,≤ 0

# Target: SpHof1
# Assay: as above
# Procedure, shortened: as §1
row,Binder,SPOT peptide array binding signal intensity
1,B1,1.75

# Target: SpHof1-2
# Assay: as above
# Procedure, shortened: as §1
row,Binder,SPOT peptide array binding signal intensity
1,B1,5.25

# Target: SpHof1-3
# Assay: as above
# Procedure, shortened: as §1
row,Binder,SPOT peptide array binding signal intensity
1,B1,0.25

# Target: SpHse1
# Assay: as above
# Procedure, shortened: as §1
row,Binder,SPOT peptide array binding signal intensity
1,B1,50.2

# Target: SpLsb1
# Assay: as above
# Procedure, shortened: as §1
row,Binder,SPOT peptide array binding signal intensity
1,B1,17.5

# Target: SpLsb4
# Assay: as above
# Procedure, shortened: as §1
row,Binder,SPOT peptide array binding signal intensity
1,B1,≤ 0

# Target: SpMyo1
# Assay: as above
# Procedure, shortened: as §1
row,Binder,SPOT peptide array binding signal intensity
1,B1,2.75

# Target: SpNbp2
# Assay: as above
# Procedure, shortened: as §1
row,Binder,SPOT peptide array binding signal intensity
1,B1,≤ 0

# Target: SpPex13
# Assay: as above
# Procedure, shortened: as §1
row,Binder,SPOT peptide array binding signal intensity
1,B1,≤ 0

# Target: SpRvs167
# Assay: as above
# Procedure, shortened: as §1
row,Binder,SPOT peptide array binding signal intensity
1,B1,0.333

# Target: SpSla1-D1-D2
# Assay: as above
# Procedure, shortened: as §1
row,Binder,SPOT peptide array binding signal intensity
1,B1,≤ 0

# Target: SpSla1-D3
# Assay: as above
# Procedure, shortened: as §1
row,Binder,SPOT peptide array binding signal intensity
1,B1,≤ 0
